Data reported in PubChem BioAssay AID1035475 (Broad Institute, 2014).
Measured potencies and affinities stand elsewhere. Inconclusive results are not listed. Active and inactive are the calls of the source.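 Rule for the calls: active = fluorescent signal drops by 40% or more, counted as a hit; inconclusive = no clear call, values can overlap the other calls; inactive = the rest, including any activity in the opposite direction.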

Assay: inhibitors of fibronectin matrix deposition, dose response, AH1F cells, Alexa488-FN fluorescence, cherry-picks (AID 1035475);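 note: AH1F fibroblasts incorporating labeled fibronectin into their extracellular matrix; 0% = neutral control wells and -100% = wells without labeled fibronectin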
Settings: AH1F fibroblasts, overnight; series mostly up to 35 µM; activity change, negative = inhibition: at the top concentration

Row | SMILES | activity change, negative = inhibition
1 | COc1ccc(-c2csc(CCn3nc(C)cc3C)n2)cc1OC | -6.87% (inactive)
2 | CN(C)C(=O)c1ccc(-c2ccc3c(c2)[C@@H]2[C@@H](CCN2C(=O)c2ccc(F)cc2)[C@@H](CO)N3C)cc1 | 24% (inactive)
3 | CO[C@@H]1CN(C)C(=O)c2ccc(NC(=O)c3ccc(-c4ccccc4)cc3)cc2OC[C@H](C)NC[C@@H]1C | 5.74% (inactive)
4 | C[C@H](CO)N1C[C@H](C)[C@@H](CN(C)Cc2ccc(-c3ccccc3)cc2)Oc2ccc(NC(=O)C3CCCCC3)cc2C1=O | 20.7% (inactive)
5 | O=S(=O)(c1ccccc1F)N1CC[C@H]2[C@H](CO)Nc3ccc(-c4cccc(F)c4)cc3[C@H]21 | 11.5% (inactive)
6 | O=C(CN1CCCC1)Nc1ccc(Oc2ccc(NC(=O)CN3CCCC3)cc2)cc1 | -14.8% (inactive)
7 | C[C@H](CO)N1C[C@H](C)[C@H](CN(C)Cc2ccccc2)Oc2ncc(-c3ccccc3)cc2C1=O | 26.4% (inactive)
8 | CCc1nc2c(OCCc3cccc(OC)c3)cccn2c1N(C)C(=O)c1ccc(C)cc1 | -32.4% (inactive)
9 | CO[C@@H]1CN(C)C(=O)c2cc(NC(=O)Nc3ccc(Cl)c(Cl)c3)ccc2OC[C@H](C)NC[C@H]1C | -1.63% (inactive)
10 | C[C@@H]1CN([C@H](C)CO)C(=O)c2cc(-c3ccccc3)cnc2O[C@@H]1CN(C)Cc1ccccc1 | 31% (inactive)
11 | N#C[C@@H]1[C@H](c2ccccc2C2=CCCCC2)[C@@H](CO)N1S(=O)(=O)c1ccccc1 | 59.9% (inactive)
12 | CO[C@H]1CN(C)C(=O)c2ccc(NC(=O)Nc3ccc(Cl)c(Cl)c3)cc2OC[C@H](C)NC[C@H]1C | -31.4% (inactive)
13 | N#C[C@@H]1[C@@H](c2ccccc2C2=CCCCC2)[C@H](CO)N1S(=O)(=O)c1ccccc1 | 23.1% (inactive)
14 | COc1cccc(-c2ccc3c(c2)[C@H]2[C@H](CCN2S(=O)(=O)c2cccc(OC)c2)[C@H](CO)N3)c1 | 3.66% (inactive)
15 | C[C@H]1CN([C@@H](C)CO)C(=O)c2cccc(NC(=O)Nc3ccc(C(F)(F)F)cc3)c2O[C@H]1CN(C)C(=O)Nc1cccc2ccccc12 | -1.4% (inactive)
16 | Cc1cccc(NC(=O)Nc2ccc(S(=O)(=O)Nc3onc(C)c3C)cc2)c1 | -8.12% (inactive)
17 | CCOC(=O)C1=C(C)Nc2nc3ccccc3n2C1c1ccncc1 (stereo not given) | 0.713% (inactive)
18 | CO[C@H]1CN(C)C(=O)c2ccc(NC(=O)c3ccc(-c4ccccc4)cc3)cc2OC[C@H](C)NC[C@H]1C | 21.2% (inactive)

Row | SMILES | activity change, negative = inhibition
19 | C[C@H]1CN([C@@H](C)CO)C(=O)c2cc(NC(=O)C3CCCCC3)ccc2O[C@H]1CN(C)Cc1ccc(-c2ccccc2)cc1 | 9.85% (inactive)
20 | O=S(=O)(c1ccccc1F)N1CC[C@@H]2[C@H]1c1cc(-c3cccc(F)c3)ccc1N[C@@H]2CO | 30.4% (inactive)
21 | N#C[C@H]1[C@@H](c2ccccc2C2=CCCCC2)[C@@H](CO)N1S(=O)(=O)c1ccccc1 | 19.1% (inactive)
22 | O=S(=O)(c1cccc(F)c1)N1CC[C@@H]2[C@H]1c1cc(-c3cccc(F)c3)ccc1N[C@@H]2CO | 10.5% (inactive)
23 | CCOc1ccccc1NC(=O)c1c(NC(=O)CCC(=O)O)sc2c1CCCCC2 | -7.79% (inactive)
24 | CO[C@H]1CN(C)C(=O)c2ccc(NC(=O)Nc3cc(Cl)cc(Cl)c3)cc2OC[C@H](C)NC[C@@H]1C | 5.11% (inactive)
25 | O=c1c2cc(N3CCOCC3)ccc2[nH]c(=S)n1Cc1ccc(Cl)cc1 | -36.2% (inactive)
26 | COC(=O)C[C@H]1CC[C@H]2[C@@H](COc3ccc(NC(=O)Cc4cccs4)cc3C(=O)N2C)O1 | 28% (inactive)
27 | Cn1cnc(S(=O)(=O)N2CCN(c3ccccc3)CC2)c1 | -23.9% (inactive)
28 | CN1c2ccc(-c3ccccc3)cc2[C@H]2[C@H](CCN2C(=O)CN2CCOCC2)[C@H]1CO | 34.4% (inactive)
29 | C[C@@H]1CN([C@@H](C)CO)C(=O)c2cc(-c3ccccc3)cnc2O[C@H]1CN(C)Cc1ccccc1 | 22.7% (inactive)
30 | COC(=O)C[C@H]1CC[C@@H]2[C@H](COc3ccc(NC(=O)Cc4cccs4)cc3C(=O)N2C)O1 | 10.4% (inactive)
31 | CO[C@@H]1CN(C)C(=O)c2cc(NC(=O)Nc3cc(Cl)cc(Cl)c3)ccc2OC[C@H](C)NC[C@@H]1C | 4.27% (inactive)
32 | CO[C@H]1CN(C)C(=O)c2cc(NC(=O)Nc3cc(Cl)cc(Cl)c3)ccc2OC[C@H](C)NC[C@H]1C | 9.38% (inactive)
33 | C[C@H]1CN([C@@H](C)CO)C(=O)c2cc(-c3ccccc3)cnc2O[C@H]1CN(C)Cc1ccccc1 | 34.5% (inactive)
34 | CO[C@H]1CN(C)C(=O)c2cc(NC(=O)Nc3ccc(Cl)c(Cl)c3)ccc2OC[C@@H](C)NC[C@H]1C | 19.8% (inactive)
35 | CN(C)C(=O)c1ccc(-c2ccc3c(c2)[C@H]2[C@H](CCN2C(=O)c2ccc(F)cc2)[C@H](CO)N3C)cc1 | 29.3% (inactive)
